This is a sample that favours compounds with a hit; in the whole collection about 5.9% have one here.
HSF1 activator – increases HSF-1 driven luciferase reporter signal; NIH3T3-HGL HSF-1 luciferase reporter, MG132, 8 h; 100% = twice DMSO control signal; activation, % at 9 µM; 1.7% of 300,000 active;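 active means mean replicate activation of at least 50% with a set share of replicates each reaching 50%; inconclusive means only one of those two conditions met; inactive means mean below 50% and too few replicates reaching it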;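 further: 0% = median of the neutral control wells and 100% = twice that signal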
GAA850 FXN act – frataxin GAA850 promoter activation; HEK293 lucGAA850 FXN promoter luciferase reporter, 24 h; percent of 10 µM SAHA response; activation, % at 6 µM; 0.56% of 360,000 active;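 active means activation above the average of all compounds screened plus 3 SD, cutoff fixed separately per campaign, cut at about 7.5% in these data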;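 further: 0% = DMSO wells and 100% = 10 µM SAHA wells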
DAX1 inh – inhibits human nuclear receptor DAX1; inhibition, % at 6.75 µM; 0.99% of 340,000 active; HEK293 Gal4-DAX1 luciferase reporter, luminescence;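 active means inhibition above the mean over all tested compounds plus 3 SD, cut at about 4.2% in these data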;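 further: 0% = DAX1-transfected cells with DMSO and 100% = empty-vector control cells with DMSO; inhibition shows as a rise in luminescence from relieved DAX1 repression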
Target sequence (P51843 207-470 limits assumed): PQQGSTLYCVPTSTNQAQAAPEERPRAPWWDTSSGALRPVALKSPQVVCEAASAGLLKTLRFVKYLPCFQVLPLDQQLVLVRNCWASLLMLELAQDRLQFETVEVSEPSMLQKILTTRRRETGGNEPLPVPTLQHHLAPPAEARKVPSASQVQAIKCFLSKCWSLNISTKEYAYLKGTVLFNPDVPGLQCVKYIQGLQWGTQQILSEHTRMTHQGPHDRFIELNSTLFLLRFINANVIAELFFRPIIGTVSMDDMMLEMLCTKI
HSP90 refold inh – inhibitors of HSP90 luciferase refolding in rabbit reticulocyte lysate; luciferase refolding luminescence, 3 h; inhibition, % at 5.6 µM; 0.91% of 290,000 active; AID 1789;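 active means inhibition above the screen-wide mean plus 3 SD, computed separately per campaign, cut at about 16% in these data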;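 further: 0% = DMSO wells and 100% = 60 µM geldanamycin wells; inhibitors lower the luminescence because luciferase stays unfolded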
AHR act – activators of human aryl hydrocarbon receptor; P35869; AHR-responsive luciferase reporter cells, luminescence; activation, % at 5 µM; 2.5% of 320,000 active; in the data active means activation above about 47%;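 further: 0% = vehicle wells and 100% = reference agonist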
HSF1 inh – HSF1 inhibition; activity change, negative = inhibition, % at 7.5 µM (by protocol); NIH3T3-HGL HSE-luciferase, MG132-induced, luminescence 8 h; active compounds read low; 0.77% of 300,000 active; AID 2098;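 active means more than half of replicate wells show activity change below -50%, luminescence cut by over half; inconclusive means some wells, but at most half, below -50%; inactive means no replicate well below -50%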;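 further: luciferase reports HSF-1 transcriptional activity via heat shock element; 0% = median of DMSO wells and -100% = zero luminescence signal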
An asterisk follows results filed as active; ? = inconclusive; · = not tested or not shown.

SMILES	HSF1 activator	GAA850 FXN act	DAX1 inh	HSP90 refold inh	AHR act	HSF1 inh
CCN1/C(=C/C=C/c2oc3ccc4ccccc4c3[n+]2CC)Oc2ccc3ccccc3c21	300*	·	·	3	1	238
CCOC(=O)N/C(N)=N/c1nc2ccccc2s1	53*	4	0	6	2	23
O=S(=O)(Nc1ccc(Cl)cc1NS(=O)(=O)c1ccccc1)c1ccccc1	·	0	-1	·	·	·
Cc1ccc(-c2csc(NC(=O)c3c(C)noc3C)n2)s1	-28	0	-1	·	76*	-28
Cc1ccc(C(=O)NC2CC(=O)N(c3ccc4c(c3)OCCO4)C2)cc1[N+](=O)[O-] (stereo unspecified)	1	-1	1	·	-1	0
CCCCCCNC(=O)c1ncn[nH]1	-16	-2	5.0*	4	2	-4
C#CCOCC1CN(c2ccccc2)C(=O)O1 (stereo unspecified)	·	0	4.2*	·	·	·
COC(=O)N/N=C/c1cn(Cc2ccc(Cl)cc2Cl)c2ccccc12	7	-1	-2	7	71*	10
C#CCNC(=O)C1=C[C@H](C2CC2)C[C@H](OCCCCO)O1	21	0	1	7	0	6
N#C/C(=C\c1ccccc1[N+](=O)[O-])C(=O)NCc1ccccc1	31	1	4.5*	0	-3	6
CCc1ccc(Nc2nnc(SCC(=O)NC(=O)CN3CCCC3=O)s2)cc1	·	2	1	·	-3	·
CCOC(=O)CCCCC(=O)c1[nH]c(=O)[nH]c1CSc1nc(C)cc(C)n1	-10	1	-1	1	5	-2
Cc1ccccc1C(=O)O/N=C1\CCS(=O)(=O)c2sccc21	74*	7	0	0	3	47
Cc1ccc(C2CCN(C(=O)Nc3ccccc3)C2)cc1 (stereo unspecified)	45	7	2	-2	-6	24
COc1cc2c(C)nc3onc(-c4ccccc4)c3c2cc1OC	21	2	1	2	71*	1
Cc1ccc(CN(Cc2ccccn2)C(=O)Nc2c(F)cccc2F)cc1	27	0	0	-2	3	-4
Brc1ccc2[nH]ncc2c1	-5	4	-1	4	2	1
CCN(CC)S(=O)(=O)c1cccc(-c2nnc(SCc3nc4ccccc4s3)o2)c1	62*	1	-1	1	20	40
Cc1[nH]c2ccccc2c1/C=N\NC(=O)CNc1ccc2c(c1)OCO2	4	0	0	6	68*	-4
COc1cccc(OC)c1C(=O)NNC(=O)c1cccc(COc2ccc3c(c2)CCC3)c1	-58	2	-4	10	-5	-57*
Cc1ccsc1/C=C1/SC(N2CCOCC2)=NC1=O	?	·	·	-4	26	14
O=C(Nc1ccc2c(c1)OCO2)c1cnccn1	17	4	3	-4	66*	14
COc1ccccc1-c1nc(-c2cccc(C)c2)no1	40	1	5.6*	5	10	7
Nc1ccc(Cl)c(-c2nc3ncccc3o2)c1	-5	0	0	-2	0	-1
CC(C)(C)c1ccc(OCc2ccc(C(=O)N/N=C/c3ccc([N+](=O)[O-])cc3)o2)cc1	19	3	1	11	14	12
SMILES	HSF1 activator	GAA850 FXN act	DAX1 inh	HSP90 refold inh	AHR act	HSF1 inh
CCOC(=O)c1cc(-c2ccc(OC(F)F)cc2)nc2c1c(=O)[nH]c(=O)n2C	-3	2	0	-2	61*	-1
CCN(CC)C(=O)c1[nH]cnc1C(=O)Nc1ccon1	·	1	0	·	0	·
OC(CNCc1cccc(Cl)c1)c1ccccc1 (stereo unspecified)	72*	3	-1	-4	0	25
CCOP(=O)(NC12CC3CC(CC(C3)C1)C2)NC12CC3CC(CC(C3)C1)C2	0	-1	1	0	6	-4
C=C1C(C(=O)Nc2ccc(OC)cc2)C1C(=O)Nc1ccc(OC)cc1 (stereo unspecified)	-14	-1	0	1	1	4
Cc1cc(C)c(C(=O)Cn2nc(C(=O)O)c3ccccc3c2=O)cc1C	?	4	0	6	-1	15
CC(=O)Nc1ccc(C(=O)OCCCOC(=O)c2ccc(NC(C)=O)cc2)cc1	4	1	1	-3	1	3
O=C(Nc1ccc(F)cc1)Nc1sccc1-c1nc2ccccc2s1	25	2	1	7	60*	11
CN(CCCC1CCCC1)C(=O)CCc1nnc(-c2ccccc2)o1	45	5	5.4*	-7	11	24
Cc1nc2ccccc2c(=O)n1/N=C/c1ccc(O)c(O)c1O	-9	2	1	-1	5	-8
COc1ccccc1NC(=O)OC(C)c1ccc(Cl)cc1 (stereo unspecified)	0	3	4.5*	3	75*	1
O=C1c2ccccc2C(=O)N1C1C=CC=CC=C1	·	1	-1	·	·	·
O=C(Nc1ccc2c(c1)OCO2)c1ccccn1	·	5	1	·	22	·
CNc1nc(Cl)nc2c1ncn2-c1ccccc1	·	3	4.6*	·	·	·
O=C(NCCc1cccc(C(F)(F)F)c1)C1CCC(=O)N(C2CC2)C1 (stereo unspecified)	7	-1	0	7	1	-6
Nc1ncc([N+](=O)[O-])cc1Br	-12	0	1	-1	1	-3
Cc1ccc(Oc2ccc(NC(=O)CCC(=O)OCC(=O)c3cccs3)cc2)cc1C	14	1	4.5*	1	1	5
CCCCNC(=O)CSc1nc2ccc(N3CCOCC3)cc2c(=O)n1CCc1ccccc1	20	-1	1	1	58*	9
O=C(Nc1cccc(S(=O)(=O)N2CCOCC2)c1)c1cnn2c(C(F)F)cc(-c3ccccc3)nc12	14	1	5.0*	-4	7	0
Cc1onc(-c2c(F)cccc2Cl)c1C(=O)OCC(=O)c1c[nH]c2ccccc12	-5	-2	-2	-4	19	-2
Cc1ccc(C(=O)NCCCc2ccccc2)c(C)c1	35	3	6.8*	1	4	18
Oc1ccc(/C=N/Nc2ccc3ccccc3c2)c(O)c1	-44	0	0	11	61*	-43
Cc1nc(NC(=O)c2cc3c(s2)CCCCC3)sc1C(=O)N(C)C	28	4	0	1	-9	2
CC(C)CN=C(NS(=O)(=O)c1ccccc1)C(Cl)(Cl)Cl	-77	-2	-1	-6	-1	-74*
